In PubChem BioAssay AID720706 (Broad Institute, 2013):
Out of some 350,000 compounds screened, about 5,500 (1.6%) were called active.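 How the source made its calls: active means significant combined selectivity score with lowered wild-type GFP, culture density cut under 30%, mutant RFP and density less affected; inactive means any of these conditions unmet.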 This excerpt belongs to a sample that is enriched for actives.

assay: GFP drop in mixed WT/humanized-ribosome E. coli culture – GFP/RFP fluorescence, OD600, single point, bacterial rRNA inhibitor project, primary screen (AID 720706); conditions: E. coli WT GFP vs humanized-ribosome RFP mutants, 24 h; GFP signal change (wild-type ribosome): stronger effect = lower value, DMSO median 0, no signal -100; OD600 change: measured here: OD600 growth, DMSO median 0, no signal -100; RFP signal change: measured here: RFP humanized mutant strains, DMSO median 0, no signal -100, concentration not given here

Structure (SMILES) | GFP signal change (wild-type ribosome) | OD600 change | RFP signal change
Cc1ccccc1S(=O)(=O)N1CC(=O)N2[C@H](CO)[C@H](c3ccc(C#CCN(C)C)cc3)[C@H]2C1 | 4.6% (inactive) | 9.79% | 0.298%
O=C(C[C@H]1C[C@@H]2c3cc(NS(=O)(=O)c4ccc(F)cc4)ccc3O[C@@H]2[C@H](CO)O1)NCc1cccc(F)c1 | 0.64% (inactive) | -2.85% | 2.59%
COc1ccc(Cl)cc1NC(=O)C(C)N1CCc2ccccc21 (centres undefined) | -31% (active) | -24.4% | -3.11%
CC(C)NC(=O)N(C)C[C@H]1OCc2ccccc2-c2c(n(C)c3ccccc23)C(=O)N([C@H](C)CO)C[C@@H]1C | 0.94% (inactive) | 5.88% | -4.42%
COc1ccc(-c2nn(-c3ccccc3)cc2/C=C\C(=O)N2CCOCC2)cc1[N+](=O)[O-] | -3.42% (inactive) | 3.96% | -1.95%
O=C(CCc1ccc(O)cc1)NN=Cc1cc(Br)ccc1O | -37.7% (inactive) | -33.3% | -8.11%
CCC(=O)N1CC2(CN(Cc3cccnc3)C2)c2c(n(C)c3cc(OC)ccc23)[C@@H]1CO | 1.02% (inactive) | -2.19% | -2.12%
C[C@H]1CCCCO[C@@H](CN(C)S(=O)(=O)c2ccc(Cl)cc2)[C@@H](C)CN([C@@H](C)CO)C(=O)c2cc(NS(=O)(=O)c3cn(C)cn3)ccc2O1 | -1.49% (inactive) | -13.7% | 2.11%
COC(=O)C1=C(C)N(Cc2ccc(C(F)(F)F)cc2)C(=NCc2ccccc2)NC1c1ccccc1C(F)(F)F (centres undefined) | -44.7% (inactive) | -75.3% | -10.2%
CC[C@H]1CC=CC[C@@H](C)Oc2ccccc2C(=O)N(C)[C@H](Cc2ccccc2)C(=O)N1 (mixture of isomers) | -6.4% (inactive) | -38% | -3.29%
CC1CCCCC1NC(=O)COC(=O)Cc1ccc(Br)cc1 (centres undefined) | -12.8% (inactive) | -7.61% | 2.98%
Brc1ccc2c(c1)[C@H]1OCC[C@H]1[C@@H](c1cccs1)N2 | -43.8% (active) | -30.6% | -11.9%
Cc1noc(C)c1S(=O)(=O)Nc1ccc2c(c1)C(=O)N([C@@H](C)CO)C[C@@H](C)[C@@H](CN(C)S(=O)(=O)c1ccccc1)OCCCC[C@H](C)O2 | -1.55% (inactive) | -7.72% | -2%
